Test results reported in the supplement of paper PMC11732987, “Enantioselective OTUD7B fragment discovery through chemoproteomics screening and high-throughput optimisation” (Communications Chemistry, 2025).

Legend:
Test in all cases: log2 ratio of Biotin-Ahx-Ub-VS probe labelling (compound/DMSO); higher = less target engagement, active = hit call of the paper (q ≤ 0.05, log2 ratio ≤ -1)
Settings in all cases: treatment time: 3 h
[1] = compound: ClCC(=O)N[C@H]1CCCc2ccccc12
Outline: (§1)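 HEK293T lysate (495 µg per sample, in Tris/CHAPS/IGEPAL buffer with protease inhibitors) was treated in triplicate with compound over a concentration series or DMSO for 3 h, then with Biotin-Ahx-Ub-VS (0.5 µM final) for 1 h. Labelled DUBs were NeutrAvidin-enriched, digested with LysC and trypsin, and run by diaPASEF LC-MS/MS. Spectronaut label-free protein quantities were global-median-normalised. Values are average log2 ratios compound/DMSO from an unpaired t-test, using proteins with ≥2 unique peptides.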

[2] = compound: CCC1N(CCc2cc(OC)c(Cl)cc12)C(=O)CCl
Outline: (§2)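 HEK293T lysate (495 µg per sample, in Tris/CHAPS/IGEPAL buffer with protease inhibitors) was treated in triplicate with compound at 50 or 200 µM or with DMSO for 3 h. It was then treated with Biotin-Ahx-Ub-VS (0.5 µM final) for 1 h. Labelled DUBs were NeutrAvidin-enriched, digested with LysC and trypsin, and run by diaPASEF LC-MS/MS. Median-normalised label-free quantities gave average log2 ratios compound/DMSO by unpaired t-test, using proteins with ≥2 unique peptides.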

[3] = compound: CCCC1N(CCc2cc(OC)c(OC)cc12)C(=O)CCl
Outline: as §2

[4] = compound: CCC1N(CCc2sccc12)C(=O)CCl
Outline: as §2

[5] = compound: CN1c2ccccc2C(CS1(=O)=O)NC(=O)CCl
Outline: as §2

[6] = compound: Cl.ClCC(=O)N1CCc2ncncc2C1
Outline: as §2

[7] = compound: Cl.Cn1ncc2C(CCCc12)NC(=O)CCl
Outline: as §2

[8] = compound: ClCC(=O)NC1CCOc2ccccc12
Outline: as §2

[9] = compound: ClCC(=O)NC1CCCc2ccccc12
Outline: as §1

[10] = compound: ClCC(=O)N[C@@H]1CCCc2ccccc12
Outline: as §1

Measured: log2 ratio of Biotin-Ahx-Ub-VS probe labelling

USP25 (UniProt Q9UHP3)
Sequence of UniProt Q9UHP3 (Q9UHP3 whole entry): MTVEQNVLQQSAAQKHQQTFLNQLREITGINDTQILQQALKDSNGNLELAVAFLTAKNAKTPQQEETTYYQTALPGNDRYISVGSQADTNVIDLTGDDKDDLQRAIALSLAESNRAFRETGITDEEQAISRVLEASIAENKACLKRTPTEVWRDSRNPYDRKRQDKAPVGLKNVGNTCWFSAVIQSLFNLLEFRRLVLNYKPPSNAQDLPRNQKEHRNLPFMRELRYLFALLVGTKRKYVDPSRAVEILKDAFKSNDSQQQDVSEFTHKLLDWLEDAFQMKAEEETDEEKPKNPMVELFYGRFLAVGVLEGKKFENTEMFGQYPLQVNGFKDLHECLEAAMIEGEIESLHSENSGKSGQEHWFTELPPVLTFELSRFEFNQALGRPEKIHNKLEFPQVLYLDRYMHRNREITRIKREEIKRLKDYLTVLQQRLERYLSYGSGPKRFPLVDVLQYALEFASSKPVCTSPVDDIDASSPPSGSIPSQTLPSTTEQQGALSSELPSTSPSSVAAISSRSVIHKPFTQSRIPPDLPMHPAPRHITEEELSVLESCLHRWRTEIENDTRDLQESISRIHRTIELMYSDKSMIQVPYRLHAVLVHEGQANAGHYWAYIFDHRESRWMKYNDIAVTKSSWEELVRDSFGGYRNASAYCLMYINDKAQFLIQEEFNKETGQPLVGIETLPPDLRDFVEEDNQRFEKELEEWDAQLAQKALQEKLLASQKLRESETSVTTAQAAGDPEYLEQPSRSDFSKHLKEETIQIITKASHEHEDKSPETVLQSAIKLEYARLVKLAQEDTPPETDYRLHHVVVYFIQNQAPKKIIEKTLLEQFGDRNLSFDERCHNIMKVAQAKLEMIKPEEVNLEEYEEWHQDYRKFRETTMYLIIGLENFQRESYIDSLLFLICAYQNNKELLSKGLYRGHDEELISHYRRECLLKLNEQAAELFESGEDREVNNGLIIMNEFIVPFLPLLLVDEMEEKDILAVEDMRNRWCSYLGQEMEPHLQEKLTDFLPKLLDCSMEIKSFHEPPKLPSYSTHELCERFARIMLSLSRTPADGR
active: [2]; compound concentration: 200uM -1.2
inactive: [1]; compound concentration: 3.13uM -0.0391 | [1]; compound concentration: 6.25uM -0.447 | [1]; compound concentration: 12.5uM -0.421 | [1]; compound concentration: 25uM -0.293 | [1]; compound concentration: 50uM -0.255 | [1]; compound concentration: 100uM -0.504 | [1]; compound concentration: 200uM -0.644 | [2]; compound concentration: 50uM -0.56 | [3]; compound concentration: 50uM -0.02 | [3]; compound concentration: 200uM 0.295

UniProt Q70EL2
Sequence of UniProt Q70EL2 (Q70EL2 whole entry): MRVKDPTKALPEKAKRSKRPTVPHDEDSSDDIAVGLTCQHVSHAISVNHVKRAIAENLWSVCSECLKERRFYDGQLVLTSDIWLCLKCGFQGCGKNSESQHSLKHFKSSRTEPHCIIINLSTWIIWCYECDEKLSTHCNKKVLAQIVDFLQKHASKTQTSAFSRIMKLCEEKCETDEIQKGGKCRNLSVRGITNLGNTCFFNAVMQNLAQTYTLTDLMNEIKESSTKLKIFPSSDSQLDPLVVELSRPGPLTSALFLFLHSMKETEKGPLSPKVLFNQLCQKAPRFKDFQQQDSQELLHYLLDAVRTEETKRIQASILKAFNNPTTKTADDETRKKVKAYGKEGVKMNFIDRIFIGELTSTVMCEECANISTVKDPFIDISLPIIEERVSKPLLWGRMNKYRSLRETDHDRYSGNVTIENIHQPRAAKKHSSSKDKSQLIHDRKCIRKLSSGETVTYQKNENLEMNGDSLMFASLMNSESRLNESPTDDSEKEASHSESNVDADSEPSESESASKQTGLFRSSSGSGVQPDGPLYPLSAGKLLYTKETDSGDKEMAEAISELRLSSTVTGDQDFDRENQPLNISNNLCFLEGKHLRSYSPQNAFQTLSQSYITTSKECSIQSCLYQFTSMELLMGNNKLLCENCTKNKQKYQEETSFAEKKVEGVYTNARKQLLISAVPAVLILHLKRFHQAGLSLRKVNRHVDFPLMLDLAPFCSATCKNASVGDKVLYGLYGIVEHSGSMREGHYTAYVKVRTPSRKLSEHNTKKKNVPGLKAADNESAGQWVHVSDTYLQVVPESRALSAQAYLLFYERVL
inactive: [4]; compound concentration: 50uM -0.13 | [4]; compound concentration: 200uM -0.934 | [5]; compound concentration: 50uM -0.103 | [5]; compound concentration: 200uM -0.476 | [6]; compound concentration: 50uM 0.274 | [6]; compound concentration: 200uM -0.808 | [7]; compound concentration: 50uM 0.181 | [7]; compound concentration: 200uM -0.179 | [8]; compound concentration: 50uM 0.189 | [8]; compound concentration: 200uM -0.754 | [2]; compound concentration: 50uM -0.48 | [2]; compound concentration: 200uM -0.823 | [3]; compound concentration: 50uM -0.354 | [3]; compound concentration: 200uM -0.47

USP46 (UniProt P62068)
Sequence of UniProt P62068 (P62068 whole entry): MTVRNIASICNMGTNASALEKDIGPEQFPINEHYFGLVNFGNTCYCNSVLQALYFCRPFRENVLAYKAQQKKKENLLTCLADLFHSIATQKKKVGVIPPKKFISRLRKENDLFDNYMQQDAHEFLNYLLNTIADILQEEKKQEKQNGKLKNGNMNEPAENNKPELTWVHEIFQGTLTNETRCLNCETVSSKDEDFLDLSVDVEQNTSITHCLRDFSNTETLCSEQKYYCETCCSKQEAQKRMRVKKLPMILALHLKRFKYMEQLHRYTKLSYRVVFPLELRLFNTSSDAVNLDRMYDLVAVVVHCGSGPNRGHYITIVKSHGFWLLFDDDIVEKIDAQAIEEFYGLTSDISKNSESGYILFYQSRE
inactive: [4]; compound concentration: 50uM 0.00875 | [4]; compound concentration: 200uM -0.386 | [5]; compound concentration: 50uM -0.283 | [5]; compound concentration: 200uM -0.392 | [6]; compound concentration: 50uM -0.496 | [6]; compound concentration: 200uM -0.363 | [7]; compound concentration: 50uM 0.0697 | [7]; compound concentration: 200uM -0.0122 | [8]; compound concentration: 50uM -0.118 | [8]; compound concentration: 200uM -0.18 | [9]; compound concentration: 0.78uM -0.00158 | [9]; compound concentration: 1.56uM -0.0881 | [9]; compound concentration: 3.13uM -0.475 | [9]; compound concentration: 6.25uM -0.276 | [9]; compound concentration: 12.5uM -0.393 | [9]; compound concentration: 25uM -0.421 | [9]; compound concentration: 50uM -0.311 | [9]; compound concentration: 100uM 0.116 | [9]; compound concentration: 200uM -0.326 | [10]; compound concentration: 0.78uM -0.158 | [10]; compound concentration: 1.56uM -0.00787 | [10]; compound concentration: 3.13uM 0.116 | [10]; compound concentration: 6.25uM 0.0618 | [10]; compound concentration: 12.5uM 0.00378 | [10]; compound concentration: 25uM -0.153 | [10]; compound concentration: 50uM -0.14 | [10]; compound concentration: 100uM -0.166 | [10]; compound concentration: 200uM -0.243 | [1]; compound concentration: 0.78uM 0.11 | [1]; compound concentration: 1.56uM -0.348 | [1]; compound concentration: 3.13uM -0.0607 | [1]; compound concentration: 6.25uM -0.153 | [1]; compound concentration: 12.5uM 0.0225 | [1]; compound concentration: 25uM -0.138 | [1]; compound concentration: 50uM 0.0154 | [1]; compound concentration: 100uM -0.107 | [1]; compound concentration: 200uM -0.288 | [2]; compound concentration: 50uM -0.0362 | [3]; compound concentration: 50uM -0.446 | [3]; compound concentration: 200uM -0.735
active: [2]; compound concentration: 200uM -1.5

USP42 (UniProt Q9H9J4)
Sequence of UniProt Q9H9J4 (Q9H9J4 whole entry): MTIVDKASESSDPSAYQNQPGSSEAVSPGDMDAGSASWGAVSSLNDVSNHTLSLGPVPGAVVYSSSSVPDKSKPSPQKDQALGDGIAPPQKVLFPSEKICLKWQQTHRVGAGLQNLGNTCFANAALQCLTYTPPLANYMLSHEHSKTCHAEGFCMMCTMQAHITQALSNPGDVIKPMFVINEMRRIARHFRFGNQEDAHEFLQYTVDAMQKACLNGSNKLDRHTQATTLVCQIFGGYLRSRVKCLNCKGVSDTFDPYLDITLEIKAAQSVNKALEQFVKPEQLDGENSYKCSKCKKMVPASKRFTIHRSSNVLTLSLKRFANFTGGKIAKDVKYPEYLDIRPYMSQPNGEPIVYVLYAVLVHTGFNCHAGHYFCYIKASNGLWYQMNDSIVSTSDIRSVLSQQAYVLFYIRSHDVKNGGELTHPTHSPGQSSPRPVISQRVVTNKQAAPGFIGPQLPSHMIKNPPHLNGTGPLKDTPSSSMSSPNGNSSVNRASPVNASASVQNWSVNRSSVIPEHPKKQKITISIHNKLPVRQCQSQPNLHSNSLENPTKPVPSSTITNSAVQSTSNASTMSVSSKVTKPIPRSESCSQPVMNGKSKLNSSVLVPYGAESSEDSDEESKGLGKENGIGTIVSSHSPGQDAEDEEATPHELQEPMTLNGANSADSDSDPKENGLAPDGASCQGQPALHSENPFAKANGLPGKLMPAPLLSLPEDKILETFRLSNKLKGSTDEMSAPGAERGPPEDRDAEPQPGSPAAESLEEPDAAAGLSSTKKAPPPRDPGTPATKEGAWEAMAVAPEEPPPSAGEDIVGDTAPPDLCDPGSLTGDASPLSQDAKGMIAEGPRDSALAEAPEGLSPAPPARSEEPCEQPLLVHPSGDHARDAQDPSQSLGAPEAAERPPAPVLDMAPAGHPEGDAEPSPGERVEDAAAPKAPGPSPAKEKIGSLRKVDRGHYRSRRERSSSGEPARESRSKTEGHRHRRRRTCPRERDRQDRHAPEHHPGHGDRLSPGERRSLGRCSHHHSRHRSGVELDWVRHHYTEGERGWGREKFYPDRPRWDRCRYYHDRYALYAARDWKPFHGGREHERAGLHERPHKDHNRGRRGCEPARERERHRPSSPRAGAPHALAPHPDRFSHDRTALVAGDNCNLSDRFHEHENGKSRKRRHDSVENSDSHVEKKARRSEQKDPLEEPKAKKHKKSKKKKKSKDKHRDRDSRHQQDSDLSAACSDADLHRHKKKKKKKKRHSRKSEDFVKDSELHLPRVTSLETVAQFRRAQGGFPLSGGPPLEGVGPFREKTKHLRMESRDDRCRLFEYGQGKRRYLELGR
inactive: [4]; compound concentration: 50uM 0.0875 | [4]; compound concentration: 200uM 0.424 | [5]; compound concentration: 50uM 0.125 | [5]; compound concentration: 200uM 0.131 | [6]; compound concentration: 50uM 0.0642 | [6]; compound concentration: 200uM 0.249 | [7]; compound concentration: 50uM -0.167 | [7]; compound concentration: 200uM 0.115 | [8]; compound concentration: 50uM -0.093 | [8]; compound concentration: 200uM 0.371 | [9]; compound concentration: 0.78uM -0.0166 | [9]; compound concentration: 1.56uM -0.0953 | [9]; compound concentration: 3.13uM -0.0821 | [9]; compound concentration: 6.25uM -0.0491 | [9]; compound concentration: 12.5uM -0.106 | [9]; compound concentration: 25uM -0.0142 | [9]; compound concentration: 50uM -0.0733 | [9]; compound concentration: 100uM 0.00602 | [9]; compound concentration: 200uM -0.207 | [10]; compound concentration: 0.78uM 0.0511 | [10]; compound concentration: 1.56uM 0.0688 | [10]; compound concentration: 3.13uM 0.0123 | [10]; compound concentration: 6.25uM 0.154 | [10]; compound concentration: 12.5uM -0.0261 | [10]; compound concentration: 25uM 0.0226 | [10]; compound concentration: 50uM -0.157 | [10]; compound concentration: 100uM 0.109 | [10]; compound concentration: 200uM 0.00814 | [1]; compound concentration: 0.78uM -0.186 | [1]; compound concentration: 1.56uM -0.0565 | [1]; compound concentration: 3.13uM -0.196 | [1]; compound concentration: 6.25uM -0.273 | [1]; compound concentration: 12.5uM -0.0469 | [1]; compound concentration: 25uM 0.0215 | [1]; compound concentration: 50uM -0.0548 | [1]; compound concentration: 100uM 0.132 | [1]; compound concentration: 200uM -0.0982 | [2]; compound concentration: 50uM -0.199 | [2]; compound concentration: 200uM 0.281 | [3]; compound concentration: 50uM -0.0757 | [3]; compound concentration: 200uM 0.0626
